Experimental data as given in the supplement of paper PMC12350171.
Structures can show the parent of a compound that is named as a salt. A number with no mark means an inactive call.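 Rule for the calls: active = AUC significantly below DMSO controls by Student t-fit with adjusted P under 0.01; inactive = not significantly reduced.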

system: Haemophilus parainfluenzae; assay: growth AUC normalised to DMSO control (fraction of control); higher = less growth inhibition, active = hit call of the paper; details: 20 µM
In short: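 After two anaerobic passages, pathogens were added at a starting OD578 of 0.01 to pre-reduced mGAM plates holding compound at 20 μM with 1% DMSO; hemin and NAD were supplemented for Haemophilus parainfluenzae. Sealed with breathable membranes, plates were read at OD578 hourly for 24 h, in three biological replicates. The trapezoidal rule, applied up to the exponential-to-stationary transition, gave the growth-curve AUC, which was normalised to DMSO controls on the same plate.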

Row | Structure (SMILES) | growth AUC normalised to DMSO control
1 | O=C(CCNNC(=O)c1ccncc1)NCc1ccccc1 [Nialamide] | 1.01
2 | c1ccc(CC2=NCCN2)cc1 [Tolazoline hydrochloride] | 1.03
3 | Oc1ccc(OCc2ccccc2)cc1 [Monobenzone] | 0.902
4 | O=C1NCC2(CCN(CCc3ccccc3)CC2)O1 [Fenspiride hydrochloride] | 0.967
5 | N[C@@H](C(=O)N[C@@H]1C(=O)N2C(C(=O)O)=C(Cl)CS[C@H]12)c1ccccc1 [Cefaclor hydrate] | 0.97
6 | COc1ccccc1N1CCN(CC(O)COc2cccc3ccccc23)CC1 (configuration not stated) [Naftopidil dihydrochloride] | 0.971
7 | NCCc1cc[nH]n1 [Betazole hydrochloride] | 1
8 | COc1cc2ncnc(Nc3ccc(F)c(Cl)c3)c2cc1OCCCN1CCOCC1 [Gefitinib] | 0.971
9 | Cn1c(=O)c2nc[nH]c2n(C)c1=O [Theophylline monohydrate] | 0.98
10 | CC(C)[C@H](N)C(=O)OCCOCn1cnc2c(=O)nc(N)[nH]c21 [Valacyclovir hydrochloride] | 0.99
11 | Cc1ccc(S(=O)(=O)NC(=O)NN2CCCCCC2)cc1 [Tolazamide] | 1.04
12 | NC(=O)c1ncn([C@@H]2O[C@H](CO)[C@@H](O)[C@H]2O)n1 [Ribavirin] | 1
13 | COCCCC/C(=N\OCCN)c1ccc(C(F)(F)F)cc1 [Fluvoxamine maleate] | 0.981
14 | CC(C)NCC(O)c1ccc(O)c(O)c1 (single isomer, unassigned; (+)) [(+) Isoproterenol-(+)-bitartrate salt] | 1.02
15 | CNCCC(Oc1ccc(C(F)(F)F)cc1)c1ccccc1 (configuration not stated) [Fluoxetine hydrochloride] | 1
16 | CC1=C(C(=O)O)N2C(=O)[C@@H](NC(=O)[C@H](N)c3ccc(O)cc3)[C@H]2SC1 [Cefadroxil] | 0.949

Row | Structure (SMILES) | growth AUC normalised to DMSO control
17 | OC(CCCN1CCCCC1)(c1ccccc1)c1ccccc1 [Diphenidol hydrochloride] | 1
18 | O=C(C1CCCCC1)N1CC(=O)N2CCc3ccccc3C2C1 (configuration not stated) [Praziquantel] | 1.04
19 | CCCCOc1cc(C(=O)OCCN(CC)CC)ccc1N [Benoxinate hydrochloride] | 1.01
20 | CN1CCOC(c2ccccc2)c2ccccc2C1 (configuration not stated) [Nefopam hydrochloride] | 1
21 | COc1cc(C(=O)NCc2ccc(OCCN(C)C)cc2)cc(OC)c1OC [Trimethobenzamide hydrochloride] | 1.05
22 | CC[C@H]1OC(=O)[C@H](C)[C@@H](O[C@H]2C[C@@](C)(OC)[C@@H](O)[C@H](C)O2)[C@H](C)[C@@H](O[C@@H]2O[C@H](C)C[C@H](N(C)C)[C@H]2O)[C@](C)(O)C[C@@H](C)[C@@H]2N[C@@H](COCCOC)O[C@H]([C@H]2C)[C@]1(C)O [Dirithromycin] | 0.0968 (active)
23 | NC[C@H]1CC[C@H](C(=O)O)CC1 [Tranexamic acid] | 1.04
24 | Clc1ccc(CO/N=C(\Cn2ccnc2)c2ccc(Cl)cc2Cl)c(Cl)c1 [Oxiconazole nitrate] | 1.01
25 | CN1CCC[C@@H]1CCO[C@](C)(c1ccccc1)c1ccc(Cl)cc1 [Clemastine fumarate] | 0.973
26 | COC(=O)C1=C(C)NC(C)=C(C(=O)OC(C)C)C1c1cccc2nonc12 (configuration not stated) [Isradipine] | 1.02
27 | Cc1cc(C(C)(C)CC(C)(C)C)ccc1OCCOCC[N+](C)(C)Cc1ccccc1 [Methyl benzethonium chloride] | 0.994
28 | CN1CCCC(CC2c3ccccc3Sc3ccccc32)C1 (configuration not stated) [Metixene hydrochloride] | 0.999
29 | CCOCCn1c(N2CCCN(C)CC2)nc2ccccc21 [Emedastine difumarate] | 1
30 | Oc1c(I)cc(Cl)c2cccnc12 [Clioquinol] | 1.03
31 | CNS(=O)(=O)Cc1ccc2[nH]cc(CCN(C)C)c2c1 [Sumatriptan succinate] | 0.984
32 | c1ccc(-c2ccc(C(c3ccccc3)n3ccnc3)cc2)cc1 (configuration not stated) [Bifonazole] | 0.998
